Laboratory results as given in PubChem BioAssay AID1159580 (chemical genetic matrix, 2015).
The whole screen tested about 5,500 compounds, of which about 2,000 (36%) were called active. About 18% were inconclusive and are not listed. Cut-off read from the data, not from the text of the source: active = normalized growth mostly below about 0.91 (no sharp cut-off); inconclusive = no clear call, values can overlap the other calls; inactive = mostly above about 0.92. The list shows a part of the results.

Assay: chemical genetic growth profiling, strain panel (AID 1159580);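 note: tested at 20 µM; growth read once vehicle control cultures reached saturation at 30 °C; 1 = growth at the plate median or of vehicle wells; lower values mean less growth of the strain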
Conditions: growth OD

Measured: normalized growth

CCc1cc(C(N)=S)ccn1
inactive: S. cerevisiae deletion strains, locus YJR066W, strain TOR1, hits give low values 1 | S. cerevisiae deletion strains, locus YKL009W, strain mrt4, hits give low values 0.966 | S. cerevisiae deletion strains, locus YKL068W, hits give low values 0.975 | S. cerevisiae deletion strains, locus YKL085W, strain MDH1 (second series), hits give low values 0.964 | S. cerevisiae deletion strains, locus YKL085W, strain MDH1, hits give low values 0.964 | S. cerevisiae deletion strains, locus YKL160W, strain elf1, hits give low values 1.05 | S. cerevisiae deletion strains, locus YKL190W, strain CNB1, hits give low values 0.991 | S. cerevisiae deletion strains, locus YKR001C, strain vps1, hits give low values 0.955 | S. cerevisiae deletion strains, locus YKR026C, strain gcn3, hits give low values 1 | S. cerevisiae deletion strains, locus YKR091W, strain srl3, hits give low values 1.01 | S. cerevisiae deletion strains, locus YLL001W, strain dnm1, hits give low values 1.04 | S. cerevisiae deletion strains, locus YLL026W, hits give low values 1 | S. cerevisiae deletion strains, locus YLL041C, strain sdh2, hits give low values 1 | S. cerevisiae deletion strains, locus YLR027C, strain aat2, hits give low values 0.987 | S. cerevisiae deletion strains, locus YLR039C, strain RIC1, hits give low values 0.939 | S. cerevisiae deletion strains, locus YLR058C, strain SHM2, hits give low values 0.978 | S. cerevisiae deletion strains, locus YLR102C, strain apc9, hits give low values 0.994 | S. cerevisiae deletion strains, locus YLR113W, strain HOG1, hits give low values 1.04 | S. cerevisiae deletion strains, locus YLR221C, strain rsa3, hits give low values 1.02 | S. cerevisiae deletion strains, locus YLR258W, strain gsy2, hits give low values 1 | S. cerevisiae deletion strains, locus YLR262C, strain YPT6 (second series), hits give low values 1.04 | S. cerevisiae deletion strains, locus YLR262C, strain YPT6, hits give low values 0.937 | S. cerevisiae deletion strains, locus YLR268W, strain sec22, hits give low values 0.977 | S. cerevisiae deletion strains, locus YLR320W, strain mms22, hits give low values 1.04 | S. cerevisiae deletion strains, locus YLR330W, strain CHS5, hits give low values 0.984 | S. cerevisiae deletion strains, locus YLR342W, strain FKS1 (second series), hits give low values 1.03 | S. cerevisiae deletion strains, locus YLR342W, strain FKS1, hits give low values 1.01 | S. cerevisiae deletion strains, locus YLR357W, strain rsc2, hits give low values 0.99 | S. cerevisiae deletion strains, locus YLR370C, strain arc18, hits give low values 1 | S. cerevisiae deletion strains, locus YLR371W, strain rom2, hits give low values 0.991 | S. cerevisiae deletion strains, locus YLR384C, strain iki3, hits give low values 1 | S. cerevisiae deletion strains, locus YLR418C, strain cdc73, hits give low values 0.999 | S. cerevisiae deletion strains, locus YML016C, strain PPZ1, hits give low values 0.99 | S. cerevisiae deletion strains, locus YML032C, strain rad52, hits give low values 0.973 | S. cerevisiae deletion strains, locus YML120C, strain ndi1, hits give low values 1.02 | S. cerevisiae deletion strains, locus YML124C, strain tub3, hits give low values 0.987 | S. cerevisiae deletion strains, locus YMR058W, strain fet3, hits give low values 1.01 | S. cerevisiae deletion strains, locus YMR078C, strain ctf18, hits give low values 0.978 | S. cerevisiae deletion strains, locus YMR125W, strain sto1, hits give low values 1 | S. cerevisiae deletion strains, locus YMR129W, hits give low values 0.996 | S. cerevisiae deletion strains, locus YMR205C, strain PFK2, hits give low values 1.07 | S. cerevisiae deletion strains, locus YMR223W, strain ubp8, hits give low values 1.03 | S. cerevisiae deletion strains, locus YMR231W, strain pep5, hits give low values 1 | S. cerevisiae deletion strains, locus YMR263W, strain SAP30, hits give low values 0.982 | S. cerevisiae deletion strains, locus YMR307W, strain GAS1, hits give low values 1.06 | S. cerevisiae deletion strains, locus YNL067W, strain RPL9B, hits give low values 0.954 | S. cerevisiae deletion strains, locus YNL071W, strain lat1, hits give low values 1.01 | S. cerevisiae deletion strains, locus YNL128W, strain TEP1, hits give low values 0.985 | S. cerevisiae deletion strains, locus YNL183C, strain NPR1, hits give low values 0.999 | S. cerevisiae deletion strains, locus YNL209W, strain ssb2, hits give low values 1.01 | S. cerevisiae deletion strains, locus YNL233W, strain BNI4, hits give low values 0.963 | S. cerevisiae deletion strains, locus YNL248C, strain rpa49, hits give low values 1 | S. cerevisiae deletion strains, locus YNL250W, strain rad50, hits give low values 0.964 | S. cerevisiae deletion strains, locus YNL271C, strain bni1, hits give low values 0.971 | S. cerevisiae deletion strains, locus YNL298W, strain CLA4, hits give low values 0.978 | S. cerevisiae deletion strains, locus YNL307C, strain MCK1, hits give low values 0.985 | S. cerevisiae deletion strains, locus YNL322C, strain KRE1 (second series), hits give low values 1.03 | S. cerevisiae deletion strains, locus YNR049C, strain mso1, hits give low values 1 | S. cerevisiae deletion strains, locus YNR052C, strain pop2, hits give low values 0.993 | S. cerevisiae deletion strains, locus YOL006C, strain TOP1, hits give low values 0.995 | S. cerevisiae deletion strains, locus YOL012C, strain htz1 1.05 | S. cerevisiae deletion strains, locus YOL147C, strain pex11, hits give low values 0.988 | S. cerevisiae deletion strains, locus YOR001W, strain rrp6, hits give low values 0.965 | S. cerevisiae deletion strains, locus YOR061W, strain CKA2, hits give low values 0.96 | S. cerevisiae deletion strains, locus YOR069W, strain VPS5, hits give low values 0.998 | S. cerevisiae deletion strains, locus YOR070C, strain gyp1, hits give low values 1.01 | S. cerevisiae deletion strains, locus YOR080W, strain dia2, hits give low values 0.998 | S. cerevisiae deletion strains, locus YOR083W, strain WHI5, hits give low values 1.05 | S. cerevisiae deletion strains, locus YOR106W, strain vam3, hits give low values 1.06 | S. cerevisiae deletion strains, locus YOR136W, strain idh2, hits give low values 0.984 | S. cerevisiae deletion strains, locus YOR144C, strain elg1, hits give low values 0.985 | S. cerevisiae deletion strains, locus YOR184W, strain ser1, hits give low values 1.01 | S. cerevisiae deletion strains, locus YOR231W, strain MKK1, hits give low values 1.07 | S. cerevisiae deletion strains, locus YOR265W, strain rbl2, hits give low values 1.03 | S. cerevisiae deletion strains, locus YOR270C, strain vph1, hits give low values 1.03 | S. cerevisiae deletion strains, locus YOR290C, strain snf2, hits give low values 1.01 | S. cerevisiae deletion strains, locus YOR316C, strain cot1, hits give low values 0.981 | S. cerevisiae deletion strains, locus YPL051W, strain arl3, hits give low values 0.998 | S. cerevisiae deletion strains, locus YPL078C, strain atp4, hits give low values 1.01 | S. cerevisiae deletion strains, locus YPL106C, strain sse1, hits give low values 1.02 | S. cerevisiae deletion strains, locus YPL240C, strain hsp82, hits give low values 0.982 | S. cerevisiae deletion strains, locus YPL256C, strain CLN2, hits give low values 1.15 | S. cerevisiae deletion strains, locus YPR119W, strain clb2, hits give low values 0.986 | S. cerevisiae deletion strains, locus YPR141C, strain kar3, hits give low values 0.974 | S. cerevisiae deletion strains, locus YPR163C, strain tif3, hits give low values 0.986 | S. cerevisiae deletion strains, locus YPR167C, strain met16, hits give low values 0.989 | S. cerevisiae deletion strains, strain wtn01, hits give low values 0.995 | S. cerevisiae strains, strain wild type, hits give low values 0.986
